Test results: PubChem BioAssay (Tox21)
Results filed as inconclusive are left out. Activity calls are given as the source filed them. Unless noted, the call rests on the fitted dose curve; in most records, active means well fitted curve in the direction sought with a large enough effect in the repeat runs; inconclusive means weak or mixed curves; inactive means no such curve, though single readings can be large; an effect the other way counts as inactive or inconclusive.

Tests used:
[1] = qHTS assay to identify small molecule agonists of H2AX (AID 1224845; active means well fitted activation curve with a large enough effect in the signal ratio in the repeat runs, not every such curve was filed as active; the % refers to the signal ratio)
How it was run: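 Wild-type CHO-K1 cells plated overnight, then exposed 3 hr at 37C to compounds at 15 concentrations (0.76% DMSO). Lysed, then HTRF anti-pH2AX(S139)-cryptate/anti-H2AX-d2 detection after 24 hr at room temperature; emissions 665 and 620 nm.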

[2] = qHTS assay to identify small molecule agonists of the hypoxia (HIF-1) signaling pathway (AID 1224846; active means well fitted activation curve with a large enough effect in the signal ratio in the repeat runs, not every such curve was filed as active; the % refers to the signal ratio)
How it was run: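 ME-180 HRE-bla reporter cells; compounds in DMSO, 17 h at 37C; read-out beta-lactamase via CCF4-AM FRET.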

[3] = qHTS assay to identify small molecule agonists of H2AX - cell viability counter screen (AID 1224847; calls by dose curve; further: top concentration of the series differs between compounds; nearly all actives have a fitted effect of over 30% in size)
How it was run: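 CHO-K1 wt, 1000 cells/well, o/n 37C; cpds 15 conc, 3 h 37C, 0.76% DMSO; CellTiter-Glo, 30 min RT, luminescence.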

[4] = qHTS assay to identify small molecule agonists of the estrogen related receptor (ERR) signaling pathway from Tox21 library (AID 1224849; calls by dose curve; further: nearly all actives have a fitted effect of over 15% in size); settings: ERR reporter cell line, ONE-Glo luciferase, 18 h; at 92.4 µM (top of the series)
How it was run: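 Luciferase activity in ERR pathway reporter cells served as the agonist readout; exposure lasted 18 h at 37 C, with ONE-Glo detection after 30 min at room temperature.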

[5] = qHTS RealTime-Glo MT Cell Viability Assay in HepG2 cells - 24 hour (AID 1224867); further: nearly all actives have a fitted effect of over 50% in size
How it was run: (§1)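 Cells + NanoLuc/prosubstrate dispensed (600 cells/well) → 5 h at 37 C/5% CO2 → compounds in DMSO transferred → 40 h incubation at 37 C, luminescence read at 0, 8, 16, 24, 32, 40 h.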

[6] = A CellTox Green Cytotoxicity Assay to monitor cytotoxicity in HEK293 cells - 0 hour (AID 1224869); further: nearly all actives have a fitted effect of over 50% in size
How it was run: (§2)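 Real-time, in one plate: 600 HEK293 cells/well with dead-cell DNA dye, pinned compound after 5 h, 37 C incubation over 40 h; viable cells give no appreciable fluorescence.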

[7] = qHTS RealTime-Glo MT Cell Viability Assay in HepG2 cells - 40 hour (AID 1224870); further: nearly all actives have a fitted effect of over 50% in size
How it was run: (§3)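 HepG2 cells mixed with RealTime-Glo MT reagents (NanoLuc plus cell-permeant prosubstrate) were seeded at 600 cells/well, incubated 5 h at 37 C/5% CO2, then pinned with compounds in DMSO; nonlytic luminescence tracked viability during 40 h treatment.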

[8] = A CellTox Green Cytotoxicity Assay to monitor cytotoxicity in HEK293 cells - 40 hour (AID 1224871); further: nearly all actives have a fitted effect of over 45% in size
How it was run: as §2

[9] = qHTS RealTime-Glo MT Cell Viability Assay in HepG2 cells - 8 hour (AID 1224873); further: nearly all actives have a fitted effect of over 55% in size
How it was run: as §3

[10] = A CellTox Green Cytotoxicity Assay to monitor cytotoxicity in HEK293 cells - 24 hour (AID 1224875); further: nearly all actives have a fitted effect of over 45% in size
How it was run: as §2

[11] = A CellTox Green Cytotoxicity Assay to monitor cytotoxicity in HepG2 cells - 16 hour (AID 1224876); further: nearly all actives have a fitted effect of over 45% in size
How it was run: (§4)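 Cytotoxicity was tracked as dead-cell DNA fluorescence in HepG2 cells treated with test compounds at 37 C; each time-point value comes from one kinetic series spanning 0, 8, 16, 24, 32 and 40 h.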

[12] = qHTS RealTime-Glo MT Cell Viability Assay in HepG2 cells - 32 hour (AID 1224877); further: nearly all actives have a fitted effect of over 55% in size
How it was run: as §1

[13] = A CellTox Green Cytotoxicity Assay to monitor cytotoxicity in HepG2 cells - 24 hour (AID 1224878); further: nearly all actives have a fitted effect of over 45% in size
How it was run: as §4

[14] = A CellTox Green Cytotoxicity Assay to monitor cytotoxicity in HepG2 cells - 40 hour (AID 1224879); further: nearly all actives have a fitted effect of over 40% in size
How it was run: as §4

[15] = qHTS RealTime-Glo MT Cell Viability Assay in HEK293 cells - 0 hour (AID 1224880)
How it was run: (§5)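 Kinetic, non-lysing viability readout. Seed HEK293 (600/well) with reagent, incubate 5 h at 37 C/5% CO2, pin 23 nL compound in DMSO, incubate at 37 C, read luminescence at 0, 8, 16, 24, 32, 40 h.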

[16] = A CellTox Green Cytotoxicity Assay to monitor cytotoxicity in HEK293 cells - 32 hour (AID 1224881); further: nearly all actives have a fitted effect of over 40% in size
How it was run: as §2

[17] = qHTS RealTime-Glo MT Cell Viability Assay in HEK293 cells - 32 hour (AID 1224868); further: top concentration of the series differs between compounds; nearly all actives have a fitted effect of over 50% in size
How it was run: (§6)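 Tox21 10K qHTS, HEK293, 600 cells/well, RealTime-Glo reagent co-dispensed with cells; 5 h preincubation, compound by pintool, 37 C, luminescence at 0–40 h.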

[18] = qHTS RealTime-Glo MT Cell Viability Assay in HEK293 cells - 16 hour (AID 1224872)
How it was run: as §6

[19] = qHTS RealTime-Glo MT Cell Viability Assay in HEK293 cells - 40 hour (AID 1224874); settings: RealTime-Glo luminescence; max response: hits give low values; further: nearly all actives have a fitted effect of over 50% in size
How it was run: as §5

[20] = qHTS assay to identify small molecule antagonists of the estrogen related receptor (ERR) signaling pathway from Tox21 library (AID 1224848); further: nearly all actives have a fitted effect of over 50% in size
How it was run: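 Tox21 10K compounds in DMSO tested for ERR pathway antagonism in NTP's ERR cell line; 18 h, 37 C exposure; ONE-Glo luminescence.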
On the % scale 0 is the no-effect control and ±100 the full control effect.

CC(C)(C)N(NC(=O)c1ccc(Cl)cc1)C(=O)c1ccccc1
inactive: Potency [1] | outcome [2] | Potency [3] | activity change, positive = activation [4] -30.6% | Potency [5] | Potency [6] | Potency [7] | Potency [8] | Potency [9] | Potency [10] | Potency [11] | Potency [12] | Potency [13] | Potency [14] | outcome [15] | Potency [16]

COC(=O)C1(O)c2ccccc2-c2ccccc21
inactive: Potency [1] | outcome [2] | Potency [3] | Potency [5] | Potency [17] | Potency [6] | Potency [7] | Potency [8] | Potency [18] | Potency [9] | max response [19] -22.2% | Potency [10] | Potency [11] | Potency [12] | Potency [13] | Potency [14] | outcome [15] | Potency [16]

CN(C)C(=O)Nc1cccc(OC(=O)NC(C)(C)C)c1
inactive: Potency [1] | outcome [2] | Potency [3] | activity change, positive = activation [4] -15.7% | Potency [5] | Potency [17] | Potency [6] | Potency [7] | Potency [8] | Potency [18] | Potency [9] | max response [19] -14.3% | Potency [10] | Potency [11] | Potency [12] | Potency [14] | outcome [15] | Potency [16]

O=C(O)c1cc(Cl)ccc1Cl
inactive: Potency [1] | outcome [2] | Potency [3] | Potency [5] | Potency [17] | Potency [6] | Potency [7] | Potency [8] | Potency [18] | Potency [9] | max response [19] 8.52% | Potency [10] | Potency [11] | Potency [12] | Potency [13] | Potency [14] | outcome [15] | Potency [16]

NNCCO
inactive: Potency [1] | outcome [2] | Potency [3] | Potency [20] | Potency [5] | Potency [17] | Potency [6] | Potency [7] | Potency [8] | Potency [18] | Potency [9] | max response [19] -1.69% | Potency [10] | Potency [11] | Potency [12] | Potency [14] | outcome [15] | Potency [16]

CCCSP(=S)(OCC)Oc1ccc(SC)cc1 (configuration not stated)
inactive: Potency [1] | outcome [2] | Potency [3] | Potency [20] | activity change, positive = activation [4] 2.16% | Potency [5] | Potency [17] | Potency [6] | Potency [7] | Potency [8] | Potency [18] | max response [19] 3.34% | Potency [11] | Potency [12] | Potency [14] | outcome [15] | Potency [16]

O=C(Cc1ccccc1)c1ccccc1
inactive: Potency [1] | outcome [2] | Potency [3] | Potency [5] | Potency [17] | Potency [6] | Potency [7] | Potency [8] | Potency [18] | Potency [9] | max response [19] 4.41% | Potency [10] | Potency [11] | Potency [12] | Potency [13] | Potency [14] | outcome [15]

CCOc1cccc(C2(N3CCN(c4ccccc4)CC3)CCC(C)CC2)c1 (configuration not stated)
inactive: Potency [1] | outcome [2] | Potency [3] | Potency [5] | Potency [17] | Potency [6] | Potency [7] | Potency [8] | Potency [18] | Potency [9] | max response [19] -7.17% | Potency [10] | Potency [11] | Potency [12] | Potency [13] | Potency [14] | outcome [15] | Potency [16]

COc1cc(CC(C)N)c(OC)cc1Br (configuration not stated)
inactive: Potency [1] | outcome [2] | Potency [3] | Potency [20] | activity change, positive = activation [4] -12.2% | Potency [5] | Potency [6] | Potency [7] | Potency [8] | Potency [18] | Potency [9] | Potency [10] | Potency [11] | Potency [12] | outcome [15] | Potency [16]

COc1cc(C[C@@H](C)N)c(OC)cc1Br
inactive: Potency [1] | outcome [2] | Potency [3] | Potency [20] | activity change, positive = activation [4] -15.6% | Potency [5] | Potency [17] | Potency [6] | Potency [7] | Potency [8] | Potency [18] | Potency [9] | max response [19] -17.7% | Potency [11] | Potency [12] | outcome [15] | Potency [16]

CCCCCl
inactive: Potency [1] | outcome [2] | Potency [3] | Potency [20] | activity change, positive = activation [4] -0.331% | Potency [17] | Potency [7] | Potency [8] | Potency [18] | max response [19] 1.53% | Potency [10] | Potency [11] | Potency [12] | Potency [13] | Potency [14] | outcome [15] | Potency [16]

O=S(=O)(c1ccccc1)c1ccccc1
inactive: Potency [1] | outcome [2] | Potency [3] | Potency [20] | Potency [5] | Potency [17] | Potency [6] | Potency [7] | Potency [8] | Potency [18] | Potency [9] | max response [19] 1.49% | Potency [10] | Potency [11] | Potency [12] | Potency [13] | Potency [14] | outcome [15] | Potency [16]

C=C(Cl)Cl
inactive: Potency [1] | outcome [2] | Potency [3] | Potency [20] | activity change, positive = activation [4] -0.979% | Potency [5] | Potency [17] | Potency [6] | Potency [7] | Potency [8] | Potency [18] | Potency [9] | max response [19] 8.47% | Potency [10] | Potency [11] | Potency [12] | Potency [13] | Potency [14] | outcome [15] | Potency [16]

C#CC(O)(C=CCl)CC (configuration not stated)
inactive: Potency [1] | outcome [2] | Potency [3] | Potency [5] | Potency [17] | Potency [6] | Potency [7] | Potency [8] | Potency [18] | Potency [9] | max response [19] 10.1% | Potency [10] | Potency [11] | Potency [12] | Potency [13] | Potency [14] | outcome [15] | Potency [16]
